Assay outcomes (PubChem BioAssay)
MITF act = activators of MITF-driven TRPM1 promoter reporter, primary screen, cell-based, SK-MEL-5, luciferase, single point; SK-MEL-5 TRPM1-promoter luciferase, 24 h; % of positive control, neutral wells = 0; activation, % at 12.5 µM; hit rate 0.75% among 300,000; AID 588334, 2011;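 active = mean activation of at least 80% with every replicate also reaching 80%; inconclusive = mean reaches 80% but some replicate falls short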
esBAF inh = Bmi1 luciferase reporter increase in mESCs, primary screen, esBAF inhibitor project, mouse ES cells, Bmi1 luciferase knock-in, single point; 24 h; 100% = twice the neutral-well signal; reporter increase, % at 12.5 µM; hit rate 2% among 350,000; AID 602393, 2012; in the data active = activation above about 40%; inconclusive = no clear call, values can overlap the other calls;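 also: a rise in the Bmi1 reporter signal indicates esBAF inhibition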
HSF-1 act = HSF-1 activators, primary screen, NIH3T3-HGL cells, MG132 stress, luminescence, single point; hit rate 1.7% among 300,000; NIH3T3-HGL HSF-1 luciferase reporter, 8 h; 100% = twice DMSO control signal; activation, % at 9 µM;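 active = mean replicate activation of at least 50% with a set share of replicates each reaching 50%; inconclusive = only one of those two conditions met; inactive = mean below 50% and too few replicates reaching it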
Wnt act = Wnt/beta-catenin pathway activators, primary screen, cell-based, plate reader, single point. activation, % at 9.35 µM. hit rate 1.2% among 300,000. Wnt/beta-catenin reporter cell assay, activator. AID 743398, 2014; in the data active = activation above about 30%, passing the limit was not always enough; inconclusive = no clear call, values can overlap the other calls
SMARCA2 act = SMARCA2 (BRM) function activators, primary screen, cell-based, luminescence, high throughput | activation, % at 9.1 µM | AID 652017, 2013 | MG213 cells, MMTV-luciferase reporter, dexamethasone, overnight | hit rate 1% among 370,000; in the data active = activation above about 7.8%
HSF1 inh = HSF1 inhibitors in luciferase reporter cells, primary screen, cell-based, NIH3T3, luminescence; NIH3T3-HGL HSE-luciferase, MG132-induced, luminescence 8 h; active compounds read low; activity change, negative = inhibition, % at 7.5 µM (by protocol); hit rate 0.77% among 300,000;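 active = more than half of replicate wells show activity change below -50%, luminescence cut by over half; inconclusive = some wells, but at most half, below -50%; inactive = no replicate well below -50%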;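 also: luciferase reports HSF-1 transcriptional activity via heat shock element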
Hits are given with their value; - = inactive; ? = inconclusive; . = no result shown. Compounds with a hit are over-represented: about 4.3% of the library has one in this group of screens.

SMILES | MITF act | esBAF inh | HSF-1 act | Wnt act | SMARCA2 act | HSF1 inh
COc1ccc(C(O)c2ncc(C(F)(F)F)cc2Cl)cc1 (stereo not given) | - | - | - | - | - | -
COc1ccc(OCC(=O)Nc2ccc3c(c2)nc(CCn2ccccc2=O)n3C)cc1 | - | - | 52 | - | - | -
O=C(NCC1CCCO1)c1ccc(-c2ccccc2Cl)o1 (stereo not given) | 130.2 | . | 58.8 | - | - | -
CN(C)CCN1C(=O)c2oc3ccccc3c(=O)c2C1c1ccc(F)cc1 (stereo not given) | - | - | - | . | - | -
CCOc1ccc(OCCC(=O)OCC(=O)Nc2cc(OCC)c(N3CCOCC3)cc2OCC)cc1 | - | - | 111 | - | - | -
Cc1nc([N+](=O)[O-])c(Br)n1CC(=O)c1ccccc1 | - | . | - | . | - | -
O=C(CSc1cccs1)Nc1cccc2ccccc12 | - | 72 | 63 | - | - | -
COCCNC(=O)c1ccccc1NC(=O)Nc1ccccc1 | - | . | - | - | - | -
C/C=C/c1ccc([C@@H]2[C@@H](C#N)N(C(=O)CN3CCOCC3)[C@H]2CO)cc1 | . | - | . | . | . | .
COCC(=O)Nc1ccc2c(c1)C(=O)N(C)C[C@H](OC)[C@@H](C)CN(C(=O)Cc1ccccn1)[C@@H](C)CO2 | . | - | . | . | . | .
CC(C)Oc1ccc(C(=O)O)cc1 | - | - | - | - | - | -89
COc1cc(C(=O)Nc2ccc(C(C)=O)cc2)c(Br)c(OC)c1OC | - | 47.6 | - | - | - | -
CCOC(=O)C(=Cc1ccc(-n2ccnc2)cc1)C(=O)OCC | - | - | 128.0 | 55.6 | - | -
CC(/C=C/c1cccs1)=C\C(=O)O | - | . | 91.5 | . | - | -
C[C@@H]1CN([C@H](C)CO)C(=O)Cc2cc(NS(=O)(=O)c3ccccc3)ccc2O[C@H]1CN(C)Cc1ccc2c(c1)OCO2 | . | - | . | . | . | .
Cc1ccsc1C(=O)NCCc1c[nH]c2ccccc12 | - | 50 | - | - | - | -
O=c1oc2ccc(Br)cc2cc1-c1nc2ccccc2o1 | - | - | - | - | - | -
COC(=O)C1(Cc2ccccc2)NC(c2ccccc2C)C2C(=O)N(c3ccc4c(c3)OCO4)C(=O)C21 (stereo not given) | - | - | - | . | - | -73
Fc1ccccc1NC(=S)N/N=C/c1ccccc1Br | . | 60.4 | - | . | - | -
COCC#Cc1cnc2c(c1)C(=O)N([C@@H](C)CO)C[C@H](C)[C@H](CN(C)C(=O)C1CCC1)O2 | . | - | . | . | . | .
CCOC(=O)c1c(NC(=O)CSc2nc3ccccc3o2)sc(C)c1C | - | - | 144.0 | - | - | -
CS(=O)(=O)c1nc(-c2cccs2)cc(C(F)(F)F)n1 | . | . | - | . | . | -90
COC(=O)c1ccc(NC(=O)Nc2ccc(OC)cc2)cc1 | - | - | - | - | - | -
COCCNC(=O)/C(C#N)=C/c1cc(C)n(-c2ccc(C)cc2)c1C | - | . | - | - | - | -
O=C(C[C@H]1C=C[C@H](NC(=O)Nc2cccc(F)c2)[C@@H](CO)O1)NCC1CC1 | . | - | . | . | . | .
SMILES | MITF act | esBAF inh | HSF-1 act | Wnt act | SMARCA2 act | HSF1 inh
Cc1cc(NC(=O)CSc2nnc(C)n2C)no1 | - | - | - | - | - | -59.2
CC(=O)Oc1ccc2cc(-c3nc4ccccc4n3C)c(=O)oc2c1 | - | - | - | . | - | -
Cc1ccsc1C(=O)Nc1nnc(-c2ccco2)o1 | . | 43 | - | . | - | -
CC(C)C#Cc1cnc2c(c1)C(=O)N([C@H](C)CO)C[C@@H](C)[C@H](CN(C)C(=O)Nc1ccccc1)O2 | . | - | . | . | . | .
O=C(CSc1ccccc1)Nc1ccc(-c2nc3ccccc3[nH]2)cc1 | - | . | - | - | - | -
COc1ccc([C@H]2Cc3cccc(O)c3C(=O)O2)cc1O | - | 55.1 | . | - | - | .
